Rows were chosen to be rich in hits. Some 2.1% of all compounds tested hit in one or more screens of this group.
Calb FLC: C. albicans growth inhibition with fluconazole, primary screen, CaCi-2 strain, Alamar Blue fluorescence | C. albicans CaCi-2 (fluconazole-resistant clinical isolate) + fluconazole, 48 h | growth inhibition, % (test concentration not listed) | actives 0.57% (n = 300,000) | AID 1979, 2009;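 active = growth inhibition above about 58% in most replicates, limit read from the data, passing the limit was not always enough; inconclusive = exactly half the replicates above a set limit; inactive = most replicates below a set limit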;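 note: all wells also contain fluconazole at 8 µg/ml as a sub-toxic cotreatment; 0% = median of DMSO wells and 100% = median of geldanamycin control wells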
Fh CTSL1 inh: Fasciola hepatica cathepsin L1 inhibitors, primary screen, counter-screen for PFM18AAP inhibitor project, biochemical, QFRET, fluorogenic peptide substrate; recombinant F. hepatica cathepsin L1, Z-Leu-Arg-MCA fluorescence; inhibition, % at 5.96 µM; actives 0.49% (n = 300,000);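 active = inhibition above the mean of all tested compounds plus 3 SD, set per screening campaign, cut at about 17% in these data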;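 note: 0% = plate median of test compound wells and 100% = 1 µM Z-Phe-Ala-diazomethylketone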
M18AAP inhibitor: PfM18AAP inhibitors, malaria aminopeptidase, primary screen, biochemical, QFRET, recombinant enzyme. M18 aspartyl aminopeptidase (Plasmodium falciparum 3D7). H-Glu-NHMec fluorogenic cleavage. inhibition, % at 7.35 µM. actives 1.2% (n = 290,000). AID 1822, 2009;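 active = inhibition above the campaign mean inhibition over all tested compounds plus 3 SD, cut at about 28% in these data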;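 note: 0% = plate median of test compound wells and 100% = 2 mM ZnCl2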
Rin1-Abl PPI inh: inhibitors of Rin1-Abl protein binding, primary screen, biochemical, TR-FRET. actives 0.4% (n = 360,000). AID 588664, 2011. inhibition, % at 7.35 µM; in the data active = inhibition above about 5%, passing the limit was not always enough
Starred values were filed as active, the others as inactive; ? = inconclusive; . = no result given.

SMILES	Calb FLC	Fh CTSL1 inh	M18AAP inhibitor	Rin1-Abl PPI inh
COc1cc(CNc2ccc(N3CCCC3)cc2)ccc1OCc1ccccc1	.	-1	8	1
CCNC(=S)NNc1ccccc1	-15	-3	15	-2
S=C1NC2(CCCCC2)NN1c1ccccc1	78*	-7	12	1
c1ccc(Cc2nnc3sc(C4COc5ccccc5O4)nn23)cc1 (centres undefined)	18	18*	4	3
C#CCOCCOCCOCCNc1nc(N2CCN(C(=O)CCCCCCCCCCNC(=O)[C@H]([C@@H](C)CC)n3cc(CCCCCN)nn3)CC2)nc(N2CCN(C(=O)CCCCCCCCCCNC(=O)[C@@H]([C@H](C)O)n3cc(C)nn3)CC2)n1	.	3	.	2
O=C1c2c(O)cc(O)cc2O[C@H](c2ccc(O)c(O)c2)[C@@H]1O	1	2	82*	.
Cc1cccc(C(=O)O/N=C/c2c(N3CCOCC3)n(C)c3ccccc23)c1	83*	3	-20	.
Cc1ccc(O)c(N=Cc2cc(Cc3ccccc3)cc([N+](=O)[O-])c2O)c1	98*	.	20	1
O=C(CSc1nnc(-c2ccncc2)o1)Nc1nncs1	-30	-4	19	0
Cc1ccc(NC(=O)NC2CCCCCCC2)c(C)c1	112*	.	-5	0
CC(N=Cc1cccc(O)c1O)c1ccccc1 (centres undefined)	4	-3	31*	3
COc1ccc(-c2ccc(/C=C(\NC(=O)c3ccccc3)C(=O)N3CCOCC3)o2)cc1	35	78*	-1	-3
Cc1ccccc1NS(=O)(=O)c1ccc(C(=O)N2CCC2)cc1	7	19*	.	1
Nc1c(/C=C2/C=CC(=O)C(O)=C2)c(=O)nc2sc(CC(=O)N3CCCCC3)nn12	-3	1	64*	2
CCCS(=O)(=O)N1CCC(C(=O)NCCN(CC)c2ccccc2)CC1	-3	6	31*	0
CCOC(=O)/C=C/C(=O)Nc1ccc(S(=O)(=O)N2CCCCCC2)cc1	-18	31*	-7	1
Cc1ccc2oc(-c3cccc(NC(=O)c4ccc(Br)o4)c3C)nc2c1	2	3	2	-2
Cc1cc(C)c(S(=O)(=O)NCc2cccnc2)c(C)c1	19	-3	13	2
COC(=O)Cc1ccc2sc(-c3ccccc3)nc2c1	1	-2	3	-1
O=c1c(O)c(-c2ccc(O)cc2O)oc2cc(O)cc(O)c12	.	.	30*	.
Oc1oc(-c2ccc(Br)cc2)nc1C=Nc1ccc(Br)cn1	18	-2	-8	-1
C/C(=N\NC(=S)Nc1cc(S(=O)(=O)N2CCOCC2)ccc1Cl)c1ccc(N2CCOCC2)cc1	-2	-1	10	-3
COc1cc(SC)ccc1C(=O)OCC(=O)NC1CC1	98*	-3	-5	2
COc1ccc(NC(=S)Nc2ccc3snnc3c2)cc1	4	-2	30*	2
CC(O)CCC(=O)NNC1=CC(=O)CC(C)(C)C1 (centres undefined)	-8	-1	1	.
SMILES	Calb FLC	Fh CTSL1 inh	M18AAP inhibitor	Rin1-Abl PPI inh
Cc1cccc(N2C(=O)C(Cl)=C(N3CCOCC3)C2=O)c1	-1	28*	20	0
COc1ccc(C)cc1NC(=O)C(OC(=O)CNC(=O)c1cccc(F)c1)c1ccccc1 (centres undefined)	4	29*	0	2
CCN1CCn2c3c(c4cc(C)ccc42)CCCC31 (centres undefined)	1	1	6	1
Cc1sc(N)c(C#N)c1C	-4	2	37*	0
Cc1ccc(-n2c(CC#N)n[nH]c2=S)c(C)c1	12	-2	19	-1
COc1cc(/C=C\C(=O)NCc2ccc3c(c2)cc(C)n3C)cc(OC)c1OC	-7	1	0	-6
CCCCC[C@H](O)/C=C/[C@H]1[C@H](O)CC(=O)[C@@H]1CCCCCCC(=O)O	0	-2	.	.
COc1ccc(OC)c(NC(=O)Nc2ccccc2C)c1	-3	-1	4	1
O=C(N/N=C/c1ccc(OCc2ccccc2)cc1)c1ccncc1	-3	11	-12	-1
O=C(NCc1n[nH]c(=S)n1-c1ccccc1)c1ccc(S(=O)(=O)N2CCOCC2)cc1	-6	-4	11	1
